Consider two sequences from patent US11472855, “RNA-binding protein” (Panitch Schwarze Belisario & Nadel LLP).

The target of one test is hPUF_MT(F856A) (UniProt Q14671 SEQ:1-349, F856A). Put plainly: EMSA. The conditions noted are these: tags: MBP; label: Alexa680 at 5' and 3'; ssRNA. A general note: A gel shift assay detects complexes by their altered migration in electrophoresis.
The target of another test is hPUF_MT(F865A) (UniProt Q14671 SEQ:1-349, F865A). As to the kind of experiment: EMSA; smaller contribution than F856. The conditions noted are these: tags: MBP; label: Alexa680 at 5' and 3'; ssRNA.
Test [1] addresses T1, hPUF_MT(R5:A_13R)(R5:A_13Y)2(R6:C_13Y)3.
T1 chain: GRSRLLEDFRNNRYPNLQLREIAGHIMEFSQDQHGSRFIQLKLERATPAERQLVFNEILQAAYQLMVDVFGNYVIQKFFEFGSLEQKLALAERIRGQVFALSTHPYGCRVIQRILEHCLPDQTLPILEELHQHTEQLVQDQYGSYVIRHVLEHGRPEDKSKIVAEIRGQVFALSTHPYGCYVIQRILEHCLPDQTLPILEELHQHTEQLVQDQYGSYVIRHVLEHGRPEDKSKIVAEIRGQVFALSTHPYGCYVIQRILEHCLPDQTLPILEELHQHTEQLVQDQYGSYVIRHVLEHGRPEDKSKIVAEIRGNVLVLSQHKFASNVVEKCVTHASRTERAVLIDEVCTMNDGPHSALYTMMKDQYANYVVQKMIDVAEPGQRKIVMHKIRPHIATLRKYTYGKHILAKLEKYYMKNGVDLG
As to the kind of experiment: EMSA; 13R about 10 times greater. As to conditions: label: Alexa680 at 5' and 3'; ssRNA.

With CCAGAAUUGUAUAUAUUCG, the binding signal in the test with hPUF_MT(F856A) and with hPUF_MT(F865A) was ~0.1 fold of WT throughout. As to CCAGAAUUGCACACAUAUUCG, the binding signal in test [1] was ~0.1 fold of 13R protein.
